# NPR1 antag: antagonists of human natriuretic peptide receptor Npr1; P16066; HEK293 hNpr1 GloSensor cGMP, ANP-stimulated luminescence; Potency, µM (top dose mostly 46.3 µM), for the others: at the top dose activity change, negative = inhibition, usual class: inhibitors; hit rate 1.6% among 76,000; calls by dose curve; also: nearly all actives have a fitted effect of over 60% in size
#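 Compound pre-incubated 30 min at room temperature on GloSensor-loaded HEK293 cells stably carrying hNpr1 and the pGS-40F cGMP biosensor. Stimulation uses hNppA at 0.1 nM final; luminescence is taken at baseline and 20 min post-agonist.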
# 3T3 cytotox: cytotoxic compounds in NIH 3T3 cells; NIH 3T3 viability, CellTiter-Glo ATP luminescence, 48-72 h; Potency, µM (doses to about 96.7 µM), for the others: top-dose activity change, negative = cytotoxicity, hits mostly inhibitors; hit rate 4.3% among 94,000; AID 1345082; also: nearly all actives have a fitted effect of over 55% in size
#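 First NIH 3T3 cells are plated at 400 cells/well; next compound is pinned in; then plates incubate 48 or 72 hr at 37 °C; finally CellTiter-Glo is added and luminescence read after 10 min.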
# FLuc inh: inhibitors of firefly (Photinus pyralis) luciferase | hit rate 2.5% among 76,000 | purified P. pyralis luciferase, luminescence, biochemical | P08659 | AID 1347043 | Potency, µM (top dose mostly 115 µM), actives largely listed as inhibitors; also: nearly all actives have a fitted effect of over 65% in size
# Target sequence (P08659 whole entry, looked up): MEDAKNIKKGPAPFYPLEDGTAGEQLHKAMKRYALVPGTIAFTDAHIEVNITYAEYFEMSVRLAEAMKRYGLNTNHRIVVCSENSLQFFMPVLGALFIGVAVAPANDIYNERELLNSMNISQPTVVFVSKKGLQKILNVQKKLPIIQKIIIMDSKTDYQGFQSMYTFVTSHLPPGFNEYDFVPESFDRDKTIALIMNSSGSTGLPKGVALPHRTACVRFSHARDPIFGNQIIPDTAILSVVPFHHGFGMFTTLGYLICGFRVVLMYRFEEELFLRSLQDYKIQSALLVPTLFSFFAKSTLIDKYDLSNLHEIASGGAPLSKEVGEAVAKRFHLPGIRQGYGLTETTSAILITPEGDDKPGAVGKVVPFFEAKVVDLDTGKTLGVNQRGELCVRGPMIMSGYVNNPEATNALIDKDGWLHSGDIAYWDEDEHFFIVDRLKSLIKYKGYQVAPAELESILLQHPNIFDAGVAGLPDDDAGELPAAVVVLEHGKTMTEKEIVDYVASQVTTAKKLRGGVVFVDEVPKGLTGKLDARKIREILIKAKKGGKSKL
#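 Cell-free enzyme assay, 10nM P. pyralis luciferase, luciferin and ATP each at 10uM. Inhibition profiled over a 6-point titration, read as luminescence.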
# HEK cytotox: cytotoxic compounds in HEK 293 cells; HEK 293 viability, ATP luminescence (CellTiter-Glo), 48-72 h; Potency, µM (titrated, usually from 115 µM), for inactives: at the top dose activity change, negative = cytotoxicity, most hits filed as inhibitors; hit rate 6.6% among 94,000; also: nearly all actives have a fitted effect of over 60% in size
#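 CellTiter-Glo luminescence (cellular ATP) was read after 48 or 72 hr of compound exposure at 37 degree Celsius. Cells were HEK 293 plated at 250 cells/well.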
# Active calls of the source: *; i = inactive; ? = inconclusive; / = no result shown; [ ] = another dose, or the depositor's remark. Sampled rows, rich in hits. Any-hit rate of the full collection: about 11%. Unless noted, calls follow the shape of the dose curve; as a rule, active = well fitted curve in the direction sought with a large enough effect; inconclusive = small, poorly fitted or top-dose-only effect, or another doubt; inactive = no such curve, though single readings can be large; an effect the other way counts as inactive or inconclusive. % is scaled to controls: 0 for no effect and ±100 for the full control effect; potency is read from the fitted curve at half-maximal effect.
SMILES,NPR1 antag,3T3 cytotox,FLuc inh,HEK cytotox
NC(=O)C(=O)N1CCN2C(=O)c3cc(-c4ccc(Cl)cc4)ccc3NC(=O)[C@@H]2C1,-1%[70.6 µM],?,i,?
O=C1CCN(CC(O)Cc2ccccc2)c2cc3c(cc2CN1Cc1ccccc1)OCO3 (stereo not drawn),/,?,/,40µM*
O=C(NC1CCCN(c2cc(-c3ccc(F)cc3)[nH]n2)C1)c1cc2ccccc2[nH]1 (stereo not drawn),-27%,?,20µM*,40µM*
CCC1(O)CCC12CCN(C(=O)Cc1cccnc1)CC2 (stereo not drawn),-1%,-19%,i,-6%
Cc1ccc(NC(=O)Cn2c(N(C)Cc3ccccc3)nc(C)cc2=O)c(Cl)c1,?,?,i,?
O=C(Nc1ccc(Cl)cc1)NC1CCCN(CCn2nc3n(c2=O)CCCC3)C1 (stereo not drawn),/,-29%,/,-5%
CC1=C[C@@H](CNC(=O)CC(C)(C)CC(=O)O)[C@H](C(C)C)C[C@H]1Cc1nc2ccccc2n1C,7%,?,i,-18%
Cc1nn(-c2ccc(F)cc2)c(Oc2ccc(F)cc2F)c1CCC(=O)N(C)C(C)C,-18%,?,i,40µM*
COCc1ccc2c(c1)c(OC(C)(C)C(=O)N1CC(O)C1)nn2Cc1ccccc1,3%[70.6 µM],100µM*,i,?
FC(F)(F)c1ccc2c(c1)nc1n2[C@@H](CNCc2c[nH]c3ccccc23)COC1,-17%[70.6 µM],?,i,89µM*
CCC1Oc2ccc(NC(=O)COc3ccccc3)cc2CN(Cc2cccc(OC)c2)C1=O (stereo not drawn),-3%,?,i,45µM*
CN(C)C(=O)CCc1ccc2c(c1)CN(C(=O)C1CCCCC1)CCO2,/,-29%,/,-17%
O=S(=O)(c1ccccc1)N1CCCC(c2nc(CCOCC3CC3)no2)C1 (stereo not drawn),/,-30%,/,?
CCc1nc2c(c(-c3ccc(O)cc3)n1)CN(C(=O)C1CC1)CC2,/,-18%[138 µM],/,?
COC(=O)c1ccc2nc(C[C@@H]3C[C@@H](C(C)C)[C@H](CNS(=O)(=O)c4ccccc4)C=C3C)[nH]c2c1,-6%,32µM*,i,28µM*
Cc1cnc(CCNC(=O)c2ccnn2C)n1CC1CC1,3%,-8%,i,-15%
CC(=O)NC1(C)CCN(Cc2ccc(-c3ccccc3Oc3ccccc3)cc2)C1 (stereo not drawn),-4%[70.6 µM],40µM*,i,56µM*
CC(C)C1CN(C(=O)CNC(=O)N(C)C)CCCN1Cc1ccc(F)cc1 (stereo not drawn),4%,i,i,?
CC(C(=O)NCc1ccccc1)N1C(=O)COc2ccc(C(=O)COc3ccc(F)cc3)cc21 (stereo not drawn),2%,-29%,i,?
CN(C)c1ccc2ncc(Nc3cccc(C(F)(F)F)c3)n2n1,6%[70.6 µM],?,i,?
Cc1ccc(-c2cc3c(ccn3Cc3cccnc3)c(C3=CCOCC3)n2)cn1,-1%[70.6 µM],?,i,45µM*
CN1C(=O)[C@@H]2C[C@@H](CN2C(=O)CCC(=O)O)Oc2ccccc21,-1%[70.6 µM],-18%[174 µM],i,-4%[172 µM]
COc1ccc(-c2cc(CC3(NCc4ccc(C)o4)COC3)no2)cc1,-19%[70.6 µM],?,i,?
O=C(NC1CCCC1)c1cc(-c2cccc(C(F)(F)F)c2)c2cccn2n1,/,?,/,40µM*
Cc1noc2c(N3CCN(Cc4ccccc4)CC3)cc(-c3ccsc3)nc12,-27%[70.6 µM],?,i,56µM*
SMILES,NPR1 antag,3T3 cytotox,FLuc inh,HEK cytotox
O=C(NCc1ccc(F)cc1)c1cc(-c2cccc(C(F)(F)F)c2)c2cccn2n1,/,?,/,25µM*
O=C(NCc1ccccn1)C1c2ccccc2C(=O)N(C2CCCC2)C12CCCCC2 (stereo not drawn),-10%,?,i,?
O=C(CC1CCCC1)N1CCCC(Cc2nncn2Cc2ccccc2)C1 (stereo not drawn),/,-3%,/,-4%
Cc1ccc(OCC(=O)N2CCCN(S(C)(=O)=O)c3ccccc32)cc1,2%,22µM*,i,-26%
COc1ccc(CCC(=O)N2CCC3(CC2)NC(=O)N(c2ccc(F)cc2)N3)cc1,5%,?,i,?
CNC(=O)c1cc(C)nc2onc(C3CCCN3C(=O)c3ccccc3C)c12 (stereo not drawn),/,-20%[138 µM],/,-17%[172 µM]
O=C(NCC(F)F)C1CCCN(Cc2cccc(-c3cccs3)c2)C1 (stereo not drawn),/,?,/,89µM*
COc1ccc(C(C)NC(=O)C2CCN(C(=O)c3ncn4c3COC(c3ccccc3)C4)CC2)cc1 (stereo not drawn),-12%,-13%,28µM*,-6%
CCC(CC)C(=O)N1CCC(Oc2nccnc2N(C)C)C1 (stereo not drawn),2%,0%,35µM*,?
CN1CC(=O)N(c2ccc(Cl)cc2)Cc2c1ncnc2N1CCc2ccccc2C1,-7%,?,i,?
CCN1CCN(C(=O)C2CCc3nnc(-c4cccc(C(F)(F)F)c4)n32)CC1 (stereo not drawn),/,-15%,/,-16%
CCCC1=Nc2cc(C(=O)NCCc3ccc(OC)c(OC)c3)ccc2Sc2ccc(C)cc21,-12%,?,i,?
Cc1cc(C)cc(-c2ccc(CN3CCCC3C(=O)NC3CCCC3)cc2)c1 (stereo not drawn),/,22µM*,/,28µM*
O=C(NCc1ccc2c(c1)OCO2)c1nc2cccnc2n(Cc2ccccc2)c1=O,/,?,/,79µM*
CC(C)c1noc(C2Cc3ccccc3N2C(=O)NC2CCCC2)n1 (stereo not drawn),8%,32µM*,i,-23%
CC(C)c1ccc(C(=O)N2CCC(C3CCNC3)CC2)cc1 (stereo not drawn),0%,-22%,i,-26%
CCC(C)C(=O)N1CCc2[nH]nc(C(=O)NCCCc3ccccc3)c2C1 (stereo not drawn),0%,?,i,11µM*
O=C1CC(c2ccccc2)N(C(=O)CNC(=O)Nc2ccccc2)CCCCCN1 (stereo not drawn),0%,-11%,i,-16%
CN1c2cc(C(=O)Nc3ccc(Br)cc3)ccc2C(=O)N2CCCCC21 (stereo not drawn),-3%,?,32µM*,?
CC(=O)N1CC2(CCN(Cc3ccc(Cl)cc3)C2)Cc2ccccc21 (stereo not drawn),/,-18%,/,?
CC1=C[C@@H](CN2CCN(CCO)CC2)[C@H](C(C)C)C[C@H]1Cc1nnc(Cc2c[nH]c3ccccc23)o1,-17%,28µM*,i,?
Cc1noc(-c2ccccc2Cl)c1C(=O)NCCCc1ccccc1,0%,?,i,45µM*
CCC(=O)NC[C@@H]1CC[C@H]2C[C@@H]1C2(C)C,6%[70.6 µM],-27%[174 µM],i,-11%[230 µM]

# High-throughput results deposited in PubChem BioAssay by National Center for Advancing Translational Sciences (NCATS).
